KCNQ2 pot = potentiators of rat KCNQ2 potassium channel. AID 2239, 2010. B-score at 10 µM. CHO-K1 KCNQ2, FluxOR thallium flux fluorescence; hits give high values. 310,000 compounds, 0.54% hits;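 active = fluorescence ratio B-score at least 3 SD of library B-scores, with initial fluorescence B-score within 3 of them, cut at about 5.3 in these data; same plate scores as AID 2156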;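 also: B-score of peak minus minimum over baseline fluorescence ratio after K+ and Tl+ stimulus; positive B-score means potentiation of KCNQ2 with more thallium influx and brighter signal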
KCNQ2 inh = rat KCNQ2 potassium channel inhibitors, primary screen, cell-based, CHO-K1, FluxOR thallium flux, B-score; B-score at 10 µM; 310,000 compounds, 1.1% hits; 20 min; hits give low values; Potassium voltage-gated channel subfamily KQT member 2 (Rattus norvegicus), O88943;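 active = fluorescence ratio B-score at most minus 3 library SDs, with starting brightness B-score within 2 library SDs, cut at about -5.5 in these data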
Kir21 confirm = mouse Kir2.1 channel blockers, retest, confirmation, cell-based, FluxOR thallium flux, duplicate; AID 2032, 2009; 2,300 compounds, 41% hits; Kir2.1-expressing cells, FluxOR thallium flux fluorescence; hits give low values; Tl flux remaining, % of negative control (hits give low values), % at 10 µM; shares compounds with KCNQ2 pot;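 active = Primary-screen hit whose thallium flux fell at least 3 control SD below untreated wells in both duplicates, with normal baseline fluorescence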;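 also: 0% = blank wells without stimulus and 100% = stimulated no-compound controls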
HEK293 ctr = counter-screen for Kir2.1 inhibitors: effect in parental HEK293 cells. shares compounds with KCNQ2 pot. 2,300 compounds, 19% hits. FluxOR thallium flux fluorescence; 0% = unstimulated blank wells. FluxOR signal as % of negative control (100 = no effect), % at 10 µM;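 active = dye signal at least 3 control SD above or below untreated wells in both duplicates, raw fluorescence within 3, either direction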;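 also: percent is based on the flux ratio of peak minus minimum fluorescence over baseline F0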
CHO-K1 Tl ctr = nonspecific thallium flux increase in parental CHO-K1, confirmation, counter-screen for KCNQ2 potentiator project, cell-based, FluxOR thallium flux, duplicate; AID 2282, 2010; shares compounds with KCNQ2 pot; 1,200 compounds, 43% hits; parental CHO-K1 cells, FluxOR thallium flux fluorescence; zero = vehicle mean+3SD, 100% = vehicle-minus-blank window; activity increase over 3SD of controls, % at 10 µM;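 active = signal rise of at least 3 SD above the untreated control mean, in both duplicate wells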;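 also: counter screen of KCNQ2 potentiator hits so any rise reflects channel-independent effects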
KCNQ1 sel pot = human KCNQ1 channel potentiation off-target, confirmation, selectivity assay for KCNQ2 potentiator project, cell-based, CHO, FluxOR thallium flux | shares compounds with KCNQ2 pot | CHO KCNQ1 stable, FluxOR thallium flux fluorescence; beyond 3SD, as % of vehicle-control signal | activation over 3SD threshold, % at 10 µM | 1,200 compounds, 28% hits;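 active = fluorescence ratio rise of at least 3 SD of vehicle wells above their mean, in both replicate wells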;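 also: 0% = vehicle mean plus 3 SD and 100% = vehicle minus unstimulated blank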
KCNQ2 pot confirm = rat KCNQ2 channel potentiators, confirmation, cell-based, CHO, FluxOR thallium flux, duplicate | shares compounds with KCNQ2 pot | potentiation, less the hit threshold, % at 10 µM | CHO-KCNQ2 cells, FluxOR thallium flux fluorescence | 1,200 compounds, 68% hits;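 active = fluorescence ratio rising 3 SD or more over the vehicle control mean in both replicates, plus primary screen hit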;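 also: peak minus minimum thallium fluorescence divided by baseline after K/Tl stimulus; 0% = vehicle mean plus 3 SD and 100% = vehicle minus unstimulated blank difference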
Kir2-1 sel = mouse Kir2.1 channel activation off-target, confirmation, selectivity assay for KCNQ2 potentiator project, cell-based, HEK293, FluxOR thallium flux | shares compounds with KCNQ2 pot | HEK293 Kir2.1, FluxOR thallium flux fluorescence | activity over 3SD threshold, % at 10 µM | 1,200 compounds, 2% hits | AID 2345, 2010;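 active = fluorescence ratio rise of at least 3 SD above the vehicle-control mean, seen in both replicates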;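 also: 0% = vehicle mean plus 3 SD and 100% = vehicle minus no-stimulus blank window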
KCNQ2 W236L pot = potentiators of retigabine-insensitive KCNQ2 W236L, mechanism study for KCNQ2 potentiator project, cell-based, rat KCNQ2 W236L, CHO, automated patch clamp | 940 compounds, 10% hits | shares compounds with KCNQ2 pot | automated patch clamp current | current increase over 3SD of negative controls (%), hits give high values, % at 25 µM | AID 2558, 2010;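 active = current increase at least 3 SD of the untreated controls above them in both duplicate recordings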
Target sequence (O88943 whole entry W236L, looked up): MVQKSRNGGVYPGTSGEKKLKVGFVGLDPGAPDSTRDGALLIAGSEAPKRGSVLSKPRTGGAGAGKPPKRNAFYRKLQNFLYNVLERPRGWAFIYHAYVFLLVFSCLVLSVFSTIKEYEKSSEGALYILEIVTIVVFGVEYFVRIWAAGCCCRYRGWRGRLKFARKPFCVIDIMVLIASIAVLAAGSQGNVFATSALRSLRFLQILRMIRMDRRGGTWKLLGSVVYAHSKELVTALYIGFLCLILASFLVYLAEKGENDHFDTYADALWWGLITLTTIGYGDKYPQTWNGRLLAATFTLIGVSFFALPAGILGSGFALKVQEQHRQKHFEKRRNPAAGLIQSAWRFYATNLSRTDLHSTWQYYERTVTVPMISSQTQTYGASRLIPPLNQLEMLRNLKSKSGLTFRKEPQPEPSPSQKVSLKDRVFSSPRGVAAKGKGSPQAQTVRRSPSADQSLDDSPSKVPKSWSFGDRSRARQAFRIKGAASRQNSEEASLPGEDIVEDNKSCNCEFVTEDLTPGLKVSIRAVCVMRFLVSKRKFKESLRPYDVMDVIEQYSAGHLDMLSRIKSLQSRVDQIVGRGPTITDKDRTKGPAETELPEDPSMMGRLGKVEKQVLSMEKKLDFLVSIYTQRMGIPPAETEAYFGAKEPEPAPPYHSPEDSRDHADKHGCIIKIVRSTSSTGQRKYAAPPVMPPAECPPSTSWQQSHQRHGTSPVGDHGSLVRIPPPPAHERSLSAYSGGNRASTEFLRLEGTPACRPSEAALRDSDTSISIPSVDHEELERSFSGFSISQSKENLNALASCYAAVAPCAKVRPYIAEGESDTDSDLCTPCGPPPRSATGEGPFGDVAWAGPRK
* marks the source's active call; other numbers are inactive results; i = inactive; / = no result given. A selection: hits, their analogues and other compounds. The true share with any hit is near 1.6%.

SMILES	KCNQ2 pot	KCNQ2 inh	Kir21 confirm	HEK293 ctr	others
COc1ccc(C(=O)/C=C/c2cccc(OCc3ccccc3)c2)cc1CSCC(=O)O	/	i	74%*	i
Cc1ccc(NC(=S)NC(=O)c2ccc(-c3ccc(Cl)cc3)o2)c(O)c1	1.1	i	/	/
COc1ccc(CNCCC(c2ccc(OC(C)C)cc2)c2ccccc2OC)cc1OC (configuration not stated)	/	i	/	/
O=C(CSc1nc(-c2ccco2)cc(C(F)(F)F)n1)N1CCN(c2cccc(Cl)c2)CC1	7.9*	i	i	76%*	CHO-K1 Tl ctr=15*;KCNQ1 sel pot=60*;KCNQ2 pot confirm=-16;Kir2-1 sel=-44
COc1cccc(Nc2nc(CC(C)=O)ns2)c1	0.3	i	/	/
O=C(Nc1cccnc1)c1ccccc1-c1ccccc1	0.32	i	/	/
N#CC(c1ccc(Cl)cc1)c1ccc2c(C(F)(F)F)cc(C(F)(F)F)nc2n1 (configuration not stated)	18*	i	i	i	CHO-K1 Tl ctr=-22;KCNQ1 sel pot=47*;KCNQ2 pot confirm=21*;Kir2-1 sel=-36;KCNQ2 W236L pot=i
Cc1cc(C(=O)CSc2nc3ccccc3o2)c(C)n1CC1CCCO1 (configuration not stated)	0.77	i	/	/
CCOC(=O)c1c(-c2cccs2)csc1NC(=O)CCCC(=O)O	0.46	i	/	/
COc1cc(/C=C/c2ccc3cccc(O)c3n2)cc(Br)c1OC	/	i	/	/
CN(C)c1ccc(-c2sc(Nc3ccccc3)n[n+]2-c2ccc(F)cc2)cc1	/	i	/	/
Cc1ccc(CS(=O)(=O)CCC(=O)N2CCOCC2)cc1	1.3	i	/	/
CC(C)n1cnc2c(N(C)c3ccccc3)nc(N(CCN(C)C)Cc3ccccc3)nc21	/	i	48%*	i
C[C@H](O)[C@@H](C(=O)N1CCN(C(=O)OC(C)(C)C)CC1)n1cc(CCCCNC(=O)OC(C)(C)C)nn1	0.86	i	/	/
Cc1nn(C)c(C(=O)NNC(=S)NCc2ccccc2)c1Cl	/	i	/	/
CCc1cc(=O)[nH]c(SCC(=O)NCC2CCCO2)n1 (configuration not stated)	/	i	/	/
Cc1nc(CSc2ccc(Cl)cc2)cc(N2CC(C)OC(C)C2)n1 (configuration not stated)	/	i	/	/
O=C(NC1CC1)C1CCN(C2CCN(C(=O)Cc3ccc4c(c3)OCO4)CC2)CC1	0.64	i	/	/
Cc1ccc(-c2nnc(N3CCC(C)CC3)c3ccccc23)cc1	/	i	/	/
Cn1cc([N+](=O)[O-])c(C(=O)Nc2cc(Oc3ccccc3)cc([N+](=O)[O-])c2)n1	1.6	i	/	/
CCCCC#Cc1ccccc1CC(=O)Nc1ccccc1	7.1*	i	i	i	CHO-K1 Tl ctr=99*;KCNQ1 sel pot=-6;KCNQ2 pot confirm=9.6*;Kir2-1 sel=-37;KCNQ2 W236L pot=i
O=C(Nc1n[nH]c(=S)s1)c1ccc2ccccc2c1	6.5*	i	i	222%*	CHO-K1 Tl ctr=-5;KCNQ1 sel pot=16*;KCNQ2 pot confirm=8.2*;Kir2-1 sel=-12;KCNQ2 W236L pot=18%*
CCOc1ccc(S(=O)(=O)NCC(=O)N(C)Cc2cccnc2)cc1	0.16	i	/	/
Cc1ccc(S(=O)(=O)N(C)c2ccc(NS(C)(=O)=O)cc2)cc1	0.69	i	/	/
COc1ccccc1NC(=O)CC12CC3CC(CC(Br)(C3)C1)C2	6.7*	i	i	i	CHO-K1 Tl ctr=-3;KCNQ1 sel pot=41*;KCNQ2 pot confirm=23*;Kir2-1 sel=-17;KCNQ2 W236L pot=i
SMILES	KCNQ2 pot	KCNQ2 inh	Kir21 confirm	HEK293 ctr	others
COc1ccc(C(=O)/C(=C\c2ccco2)N2C=CC=CC2=C(C#N)C#N)cc1	/	i	70%*	61%*
c1ccc(N/N=C(\Cc2ncc[nH]2)c2ccccc2)cc1	/	i	/	/
CCN1CCN(Cc2ccc(NC(=O)c3cc(NC(=O)c4cnn(-c5ccccc5)c4N)cc(OC)c3)cc2C(F)(F)F)CC1	/	i	/	/
CCn1nnc(C(=O)O)c1C(=O)O	1	i	/	/
O=C(NC(=S)N(Cc1ccccc1)Cc1ccccc1)c1ccccc1F	11*	i	i	218%*	CHO-K1 Tl ctr=110*;KCNQ1 sel pot=-1;KCNQ2 pot confirm=22*;Kir2-1 sel=-40;KCNQ2 W236L pot=i
Cc1ccc(OCC(=O)NC2CCCCCC2)cc1C	6.5*	i	i	i	CHO-K1 Tl ctr=-3;KCNQ1 sel pot=-16;KCNQ2 pot confirm=2.0*;Kir2-1 sel=-42;KCNQ2 W236L pot=i
Cn1c(=O)c2c(SCC(=O)N3CCCC3)nc(-c3ccccc3)nc2n(C)c1=O	2.4	i	/	/
CCCCn1c(N)c(N(CCC(C)C)C(=O)c2ccccc2C)c(=O)[nH]c1=O	0.7	i	/	/
CC(C)CNC(=O)COC(=O)C1c2ccccc2Oc2ccccc21	0.37	i	/	/
Cc1cc(NC(=O)CSc2nc3ccccc3[nH]2)no1	0.57	i	/	/
COCCNC(=O)/C(C#N)=C/c1ccc(O)cc1	0.47	i	/	/
FC(F)(F)c1ccc(C2[C@H]3CN(Cc4ccc(-c5ccccc5)cc4)[C@H](c4ccccc4)C34CC2(c2cccnc2)C4)cc1 (some centres not stated)	1	i	/	/
COc1ccc(NC(=O)N2CCC(O)(c3cccnc3)CC2)c(OC)c1	/	i	/	/
O=C(Nc1ncc2c(n1)-c1ccccc1CC2)c1cccs1	9.7*	i	i	i	CHO-K1 Tl ctr=-9;KCNQ1 sel pot=-9;KCNQ2 pot confirm=29*;Kir2-1 sel=-14;KCNQ2 W236L pot=i
CCOc1cc(CNC2CCCC2)cc(Cl)c1OCc1ccccc1	/	i	34%*	134%*
O=C(Nc1ccc(N2CCCC2)cc1)c1cc2ccccc2o1	/	i	/	/
O=C(Nc1ccc(CSc2ccccc2)cc1)c1ccco1	6.9*	i	i	i	CHO-K1 Tl ctr=76*;KCNQ1 sel pot=-13;KCNQ2 pot confirm=-2;Kir2-1 sel=-46;KCNQ2 W236L pot=i
Cc1ccc(-n2cc(CNCCCn3ccnc3C)c(-c3ccc(F)cc3)n2)cc1	/	i	60%*	i

Screening data from PubChem.
